Compound activity (PubChem BioAssay)
Hits are enriched below; roughly 3.6% of the tested compounds scored in any of these assays.
Pf apPOL inh – Pf-apPOL DNA polymerase inhibition | Recombinant Pf-apPOL, molecular beacon fluorescence, 1.5 h | AID 1794808 | inhibition, % at 10 µM | hit rate 0.25% among 210,000
mHTT CaM bind – mHTT-calmodulin interaction abrogation; hit rate 3.6% among 190,000; AlphaScreen His-mHTT/GST-CaM binding, luminescence; inhibition, % at 15 µM; P42858
Target sequence (P42858 whole entry, looked up, change not shown): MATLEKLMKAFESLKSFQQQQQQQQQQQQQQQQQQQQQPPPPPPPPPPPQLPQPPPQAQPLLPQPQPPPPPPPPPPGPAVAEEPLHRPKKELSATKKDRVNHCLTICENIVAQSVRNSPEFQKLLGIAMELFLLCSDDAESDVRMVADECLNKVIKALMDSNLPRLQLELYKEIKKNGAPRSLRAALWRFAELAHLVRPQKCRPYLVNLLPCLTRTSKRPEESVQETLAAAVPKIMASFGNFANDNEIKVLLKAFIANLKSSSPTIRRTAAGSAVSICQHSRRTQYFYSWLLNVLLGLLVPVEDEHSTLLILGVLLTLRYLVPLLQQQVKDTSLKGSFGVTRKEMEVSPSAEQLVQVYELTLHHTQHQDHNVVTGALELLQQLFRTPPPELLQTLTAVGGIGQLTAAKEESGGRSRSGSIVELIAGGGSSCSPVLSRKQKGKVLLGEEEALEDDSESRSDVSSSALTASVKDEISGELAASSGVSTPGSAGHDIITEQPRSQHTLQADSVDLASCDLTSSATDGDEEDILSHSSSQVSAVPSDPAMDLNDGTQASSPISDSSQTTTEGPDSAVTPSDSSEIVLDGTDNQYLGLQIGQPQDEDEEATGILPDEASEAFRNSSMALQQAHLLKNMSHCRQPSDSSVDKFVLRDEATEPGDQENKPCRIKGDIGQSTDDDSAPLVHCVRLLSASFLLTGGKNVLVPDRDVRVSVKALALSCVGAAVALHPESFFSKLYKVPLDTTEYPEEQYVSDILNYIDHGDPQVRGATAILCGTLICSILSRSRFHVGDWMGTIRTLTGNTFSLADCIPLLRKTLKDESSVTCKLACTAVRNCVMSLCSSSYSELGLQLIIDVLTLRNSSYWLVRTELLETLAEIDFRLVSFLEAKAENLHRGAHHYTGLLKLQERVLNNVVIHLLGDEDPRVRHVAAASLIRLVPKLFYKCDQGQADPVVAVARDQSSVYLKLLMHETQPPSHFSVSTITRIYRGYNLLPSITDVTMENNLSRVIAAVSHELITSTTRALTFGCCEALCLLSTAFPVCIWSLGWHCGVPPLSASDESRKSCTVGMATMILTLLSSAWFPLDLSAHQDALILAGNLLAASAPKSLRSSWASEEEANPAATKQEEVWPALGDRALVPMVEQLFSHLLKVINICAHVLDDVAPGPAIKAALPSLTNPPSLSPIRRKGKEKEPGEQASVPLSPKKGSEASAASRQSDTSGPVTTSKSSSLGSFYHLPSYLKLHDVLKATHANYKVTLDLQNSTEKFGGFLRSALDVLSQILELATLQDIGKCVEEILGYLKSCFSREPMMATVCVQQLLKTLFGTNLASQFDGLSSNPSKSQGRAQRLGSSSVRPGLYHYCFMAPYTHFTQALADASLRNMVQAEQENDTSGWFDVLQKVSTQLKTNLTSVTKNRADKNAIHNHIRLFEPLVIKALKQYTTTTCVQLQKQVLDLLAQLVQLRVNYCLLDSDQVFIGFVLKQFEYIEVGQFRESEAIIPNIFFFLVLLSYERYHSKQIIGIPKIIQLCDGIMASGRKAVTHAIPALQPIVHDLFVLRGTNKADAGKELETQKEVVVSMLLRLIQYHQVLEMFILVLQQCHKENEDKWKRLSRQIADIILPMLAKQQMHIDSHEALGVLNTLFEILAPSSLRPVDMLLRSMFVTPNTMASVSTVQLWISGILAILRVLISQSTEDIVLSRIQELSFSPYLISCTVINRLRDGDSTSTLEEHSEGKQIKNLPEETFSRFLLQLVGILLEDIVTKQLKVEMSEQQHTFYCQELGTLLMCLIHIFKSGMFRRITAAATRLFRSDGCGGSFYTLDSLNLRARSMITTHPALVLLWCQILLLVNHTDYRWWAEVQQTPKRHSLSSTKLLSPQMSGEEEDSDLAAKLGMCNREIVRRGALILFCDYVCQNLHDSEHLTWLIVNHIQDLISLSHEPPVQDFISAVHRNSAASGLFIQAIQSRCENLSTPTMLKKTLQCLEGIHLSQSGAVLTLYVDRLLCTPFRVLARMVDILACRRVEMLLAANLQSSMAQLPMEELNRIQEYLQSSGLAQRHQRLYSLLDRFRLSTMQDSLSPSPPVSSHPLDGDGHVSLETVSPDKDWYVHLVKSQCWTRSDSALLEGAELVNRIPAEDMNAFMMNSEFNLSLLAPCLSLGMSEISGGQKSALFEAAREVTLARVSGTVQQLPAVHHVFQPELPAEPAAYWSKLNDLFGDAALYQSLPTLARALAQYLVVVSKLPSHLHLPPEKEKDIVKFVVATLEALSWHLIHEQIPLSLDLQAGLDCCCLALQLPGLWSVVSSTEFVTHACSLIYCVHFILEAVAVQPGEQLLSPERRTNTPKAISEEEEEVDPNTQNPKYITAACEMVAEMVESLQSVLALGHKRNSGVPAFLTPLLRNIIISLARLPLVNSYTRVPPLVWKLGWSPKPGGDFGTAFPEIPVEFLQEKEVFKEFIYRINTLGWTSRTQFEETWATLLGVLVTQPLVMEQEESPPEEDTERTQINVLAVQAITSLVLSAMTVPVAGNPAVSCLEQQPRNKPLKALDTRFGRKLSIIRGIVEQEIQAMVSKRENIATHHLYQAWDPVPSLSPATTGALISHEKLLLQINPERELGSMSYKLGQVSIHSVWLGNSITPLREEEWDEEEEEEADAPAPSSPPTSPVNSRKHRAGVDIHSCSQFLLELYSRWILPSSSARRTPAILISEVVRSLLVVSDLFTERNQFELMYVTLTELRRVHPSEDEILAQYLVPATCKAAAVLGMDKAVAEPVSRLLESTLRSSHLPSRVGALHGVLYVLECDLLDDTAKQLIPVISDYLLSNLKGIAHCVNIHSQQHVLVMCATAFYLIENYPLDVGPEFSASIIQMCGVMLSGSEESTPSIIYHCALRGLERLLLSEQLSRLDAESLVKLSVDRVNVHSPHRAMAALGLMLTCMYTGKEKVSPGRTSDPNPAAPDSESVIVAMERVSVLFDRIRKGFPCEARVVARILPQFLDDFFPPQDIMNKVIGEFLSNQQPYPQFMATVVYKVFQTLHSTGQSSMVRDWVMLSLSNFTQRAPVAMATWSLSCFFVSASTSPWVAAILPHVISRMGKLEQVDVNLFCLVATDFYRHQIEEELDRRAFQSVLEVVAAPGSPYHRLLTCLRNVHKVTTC
Numbers stand for hits; n = inactive; x = not tested or not shown; + = active, no number; ! = a repeat was not active. No stated cut-off is given here; in the data, active means inhibition above about 50%; inactive means the rest.

SMILES	Pf apPOL inh	mHTT CaM bind
Cc1ccnc(N2CCCC(C(=O)NCc3ccc(OC(C)C)cc3)C2)n1 (centres undefined)	n	n
COCCCN1COc2ccc3c(=O)c(Oc4ccc(C(=O)OC)cc4)c(C)oc3c2C1	n	n
N/C(=N\N=C(/N)c1ccccn1)c1ccccn1	n	+
Cc1ccc(Cl)cc1NC(=O)N1CCc2c(c(COCc3cccc(F)c3)nn2C)C1	n	n
Cc1c(Cl)cccc1N(CC(=O)Nc1ccc(F)c(Cl)c1)S(C)(=O)=O	n	98.7
O=C(CCCc1ccccc1)Nc1cccc([N+](=O)[O-])c1	n	n
CCc1nnc2c(NC(=O)CC3CCCCC3)cccn12	n	n
O=S(=O)(NCCSCc1ccc(Cl)cc1)c1ccc2c(c1)OCCO2	n	n
CC(C)CC1C(=O)N(Cc2cn(CCC3OCCCO3)nn2)CCS(=O)(=O)N1Cc1ccc(-c2ccc(Cl)c(Cl)c2)cc1 (centres undefined)	n	60
O=C(NCCOc1ccccc1-c1ccccc1)c1ccco1	n	n
O=C(c1ccc(S(=O)(=O)N2CCCCC2)cc1)N1CCCCC1	n	n
CCOc1cc(/C=C2\C(=O)ON=C2C)cc(Cl)c1OCc1ccc(C)cc1	n	71
COC(=O)c1cnc2nc(C)ccc2c1Nc1cc(F)ccc1F	n	n
COc1ccc(S(=O)(=O)N=C2C=C(Br)C(=O)C(Br)=C2)cc1	n	n
O=C1CCCC2=C1C(c1cc(Br)ccc1O)C1C(=O)c3ccccc3C1=N2 (centres undefined)	n	n
O=C(C1CCCN(c2cn[nH]c(=O)c2)C1)N1CCN(c2ncccn2)CC1 (centres undefined)	n	n
O=[N+]([O-])c1ccc(CNc2ccc(F)c(F)c2)cc1	n	n
CCCCC(=O)NC(c1ccc(N(CC)CC)cc1)c1ccc2cccnc2c1O (centres undefined)	n	98.0
Cc1ccc(C)c(N2CCN(C(=O)C3c4ccccc4CCN3C(=O)C3CC3)CC2)c1 (centres undefined)	n	57
Cc1cccc(NC(c2cccc(C)n2)c2ccc3ccc(C)nc3c2O)n1 (centres undefined)	n	76.0
COc1ccc2c(c1)C(C)=CC(C)(C)N2C(=O)C(C)N1C(=O)c2ccccc2C1=O (centres undefined)	n	n
COc1ccc(C2C3=C(CC(C)(C)CC3=O)N=C3c4ccccc4C(=O)C32)cc1OC (centres undefined)	n	64
Cc1cccc(C(=O)N2CC=C(C(=O)NC(C)(C)C)CC2)c1	n	n
Cn1nc(-c2nc(-c3ccccc3F)no2)c2c1CCN(C(=O)c1ccoc1)C2	n	n
Cc1nc2c(C(=O)NC3CCCC3)cnn2c(C)c1Cc1ccccc1F	n	n
SMILES	Pf apPOL inh	mHTT CaM bind
O=C(Nc1ccccc1)c1cnc(-c2ccc(F)cc2)nc1-c1ccncc1	n	n
Fc1ccc(-c2nc(-c3ccccn3)no2)c(Cl)c1	n	x
COCCN(CCOC)C(=O)Cc1csc(NC(=O)Nc2ccc(Cl)cc2)n1	n	n
Cc1cc(NC(=O)c2ccccc2)cc(NC(=O)c2ccccc2)c1C	52	n
O=c1c(NCc2ccc(F)cc2Cl)nc2ccncc2n1Cc1ccccc1	n	n
CC(C)(C)CC(=O)N1CC(C(=O)N2CCCC2)C(c2ccc(F)cc2)C1 (centres undefined)	n	n
Oc1ccc(-c2[nH]ncc2Oc2ccc(-c3ccccc3)cc2)c(O)c1	n	50.9
CC(=O)c1cccc(Nc2nc(-c3ccc(Cl)c(Cl)c3)cs2)c1	n	n
CCNC(=O)N1CCCC1c1nc2cc(-c3ccc(N(C)C)cc3)ccc2o1 (centres undefined)	n	84.0
COCCN1C(=O)c2ccccc2C(C(=O)Nc2cc(C)ccn2)C1c1cn(C)c2ccccc12 (centres undefined)	n	54.0
CC(C)(C)c1ccc(OCC(O)CN2CCN(Cc3ccc4c(c3)OCO4)CC2)cc1 (centres undefined)	n	n
O=C(NCc1ccncc1)C1CN(C(=O)c2ccccc2)CC12CCCCC2 (centres undefined)	n	n
Cc1cc(NS(=O)(=O)c2cccs2)n[nH]1	n	x
Cc1ccccc1C1=N/C(=C\c2sccc2C)C(=O)O1	n	n
CCOc1ccc(-c2[nH]nc3c2C(c2ccc(F)cc2)C(C#N)=C(N)O3)c(OCC)c1 (centres undefined)	n	n
Cc1ccc(C)c(NCC(O)Cn2c(C)c(C)c3ccccc32)c1 (centres undefined)	n	95
O=C(NCc1ccccc1)O[C@@H]1C[C@H]2C[C@@H]1[C@H]1CCCCN1C2	n	n
Nc1ccc(C23CC4CC(C2)CC(c2ccc(N)cc2)(C4)C3)cc1	n	83.7
COc1ccc(-n2nc(C(=O)NCC(=O)Nc3cccc(C)n3)c3ccccc3c2=O)cc1Cl	n	n
COCCNC(=O)C1CCN(c2nccc(C)n2)CC1	n	n
COc1ccc(Cl)cc1NC(=O)C1CC(=O)N(CCc2c[nH]c3ccc(C)cc23)C1 (centres undefined)	n	75
C(=N\N1CCN(C2c3ccccc3-c3ccccc32)CC1)/c1c[nH]c2ccccc12	x	n
CCn1cc([N+](=O)[O-])c(-c2nc(-c3cccs3)no2)n1	x	n
COc1cccc(NC(=O)N2CC3CCCN3c3ccccc32)c1 (centres undefined)	n	73.1
Cc1nnc(NC(=O)c2csc(-c3cnccn3)n2)s1	n	n
SMILES	Pf apPOL inh	mHTT CaM bind
CN1C(=O)CC(C(=O)O)SC1=Nc1ccc(Br)cc1 (centres undefined)	n	n
O=C(c1ccn2c(-c3ccc(F)cc3)nnc2c1)N1CCCC1	n	n
Cc1ccccc1NC(=O)N1CCC(n2cnc3ccc(F)cc3c2=O)CC1	n	n
Cc1cc(O)c(C(C)(C)C)cc1S(=O)c1cc(C(C)(C)C)c(O)cc1C	x	68.0
COc1ccc(C(O)CN2CCN(c3cccc(C)c3)CC2)cc1OC (centres undefined)	n	n
O=C1c2ccccc2NC(c2cc3c(cc2[N+](=O)[O-])OCO3)N1c1ccccc1 (centres undefined)	n	89.8!
Cc1ccc(N=C2C(=O)Nc3cc(Br)c(C)cc32)cc1	n	55.0
NC(=O)c1c(N)sc2c1CCC2	n	x
O=C(Nc1ccc(Cl)cc1)c1cc(S(=O)(=O)NC2CCCCCC2)ccc1F	78	n
O=C(Cn1[nH]c(-c2ccccc2)cc1=O)Nc1ccc(Cl)cc1	n	63.0
O=C(O)c1cccc2c1NC(c1ccc(Cl)cc1Cl)C1CC=CC21 (centres undefined)	n	56
Fc1ccc(NCc2nc3ccccc3n2Cc2ccccc2)cc1	n	50
O=C(Nc1ccccc1)OC1CCCC(NC(=O)C2(c3ccccc3)CCOCC2)C1 (centres undefined)	n	n
CCOc1ccccc1NC(=O)c1c[nH]c(=O)n(-c2ccc(F)cc2)c1=O	n	72.4
C#CCN1C(=O)C(O)(CC(=O)c2ccc3c(c2)CCCC3)c2ccccc21 (centres undefined)	n	n
Cc1cccc(COC[C@H](Cc2ccccc2)N2CCN(C(=O)c3ccc(C(F)(F)F)cc3)CCC2=O)c1	n	98.6
Cc1cccc(NC(=O)CN2C(=O)N/C(=C/c3ccc(C(C)(C)C)cc3)C2=O)c1	n	n
CCCn1cc2c3c(cccc31)CN(C(=O)Nc1ccc(OC)cc1)CC2	n	n
O=C(NCc1cc(-c2ccco2)on1)c1ccc(F)c(F)c1	n	n
CC(=O)Nc1ccc2c(c1)C1C=CCC1C(c1ccc(Br)cc1)N2 (centres undefined)	73	86
CCc1ccc(Nc2c(C(=O)N3CCOCC3)cnc3nc(C)ccc23)cc1	n	n
